Holding throughout (details): mRNA level, 48 h; actives raise or lower the signal
Read-out in assay [1]: Early growth response protein 1 (EGR1) transcription factor, EGR1 (gene 1958)
Briefly: LTEA_HepaRG_EGR1: Life Technologies and Expression Analysis (LTEA) Assay for Early growth response protein 1 (EGR1) transcription factor using HepaRG (AID 2283490). Put shortly:
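HepaRG, 48 h exposure, 8-pt half-log series from 100 uM, 0.5% DMSO vehicle; EGR1 transcript by TaqMan qRT-PCR (Fluidigm array), housekeeping-normalized; bidirectional fit relative to DMSO baseline.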

Read-out in assay [2]: Ezrin (EZR), EZR (gene 7430)
The assay is described as follows: LTEA_HepaRG_EZR: Life Technologies and Expression Analysis (LTEA) Assay for Ezrin (EZR) using HepaRG (AID 2283491). Put shortly: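 EZR transcript levels came from Fluidigm qRT-PCR and were normalized to three housekeeping genes after 48 h chemical exposure of HepaRG cells. Dosing used an 8-point half-log series with a 100 uM top concentration in 0.5% DMSO, tested in duplicate; both directions were fitted versus vehicle.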

Read-out in assay [3]: Cytochrome P450 3A7 (Homo sapiens) (UniProt P24462)
Briefly: LTEA_HepaRG_CYP3A7: Life Technologies and Expression Analysis (LTEA) Assay for CYP3A7 using HepaRG (AID 2283492). Put shortly:
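Human HepaRG liver cells, 48 h post-plating, switched to serum-free induction medium and exposed in duplicate for 48 h. Dosing: 100 uM top, half-log dilutions, 8 points, 0.5% DMSO vehicle. Read-out: CYP3A7 mRNA, gain or loss fitted against DMSO baseline.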

Read-out in the next assay: CYP3A5 (gene 1577)
Briefly: LTEA_HepaRG_CYP3A5: Life Technologies and Expression Analysis (LTEA) Assay for CYP3A5 using HepaRG (AID 2283493). The gist of the method:
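Readout was CYP3A5 mRNA by qRT-PCR. HepaRG cultures were exposed for 48 h in serum-free induction medium to chemicals at up to 100 uM, and responses were fitted in both directions relative to DMSO vehicle.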

Read-out in assay [4]: Fatty Acid-Binding Protein 1 (FABP1), FABP1 (gene 2168)
Briefly: LTEA_HepaRG_FABP1: Life Technologies and Expression Analysis (LTEA) Assay for Fatty Acid-Binding Protein 1 (FABP1) using HepaRG (AID 2283494). Put shortly: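 qRT-PCR readout of FABP1 transcript (normalized to three housekeeping genes) after 48 h chemical exposure of HepaRG cells; eight concentrations, half-log steps, max 100 uM, 0.5% DMSO vehicle; gain or loss fitted relative to DMSO baseline.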

Read-out in assay [5]: Cytochrome P450 4A22 (Homo sapiens) (UniProt Q5TCH4)
The assay is described as follows: LTEA_HepaRG_CYP4A22: Life Technologies and Expression Analysis (LTEA) Assay for Cytochrome P450 4A22 (CYP4A22) using HepaRG (AID 2283495). The gist of the method:
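Readout is CYP4A22 transcript induction or loss, quantified by qRT-PCR and normalized to ACTB, GAPDH and POLR2A. Human HepaRG cells receive test chemicals for 48 h at eight half-log concentrations from 100 uM in 0.5% DMSO.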

Read-out in assay [6]: Cytochrome P450 7A1 (Homo sapiens) (UniProt P22680)
The assay is described as follows: LTEA_HepaRG_CYP7A1: Life Technologies and Expression Analysis (LTEA) Assay for Cytochrome P450 7A1 (CYP7A1) using HepaRG (AID 2283496). The gist of the method: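 Using 0.5% DMSO as vehicle and baseline, chemicals were tested in duplicate over an 8-point range from 100 uM on HepaRG cells for 48 h; qRT-PCR signals were normalised to ACTB, GAPDH and POLR2A.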

Read-out in assay [7]: Glutathione S-Transferase (GSTA2), GSTA2 (gene 2939)
The assay is described as follows: LTEA_HepaRG_GSTA2: Life Technologies and Expression Analysis (LTEA) Assay for Glutathione S-Transferase (GSTA2) using HepaRG (AID 2283497). The gist of the method:
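qRT-PCR readout of GSTA2 transcript, normalized to three housekeeping genes, fitted bidirectionally against 0.5% DMSO baseline. Differentiated HepaRG cells received compound for 48 h at 8 concentrations (top 100 uM, half-log steps).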

Read-out in assay [8]: Glutamate-cysteine ligase catalytic (GCLC), GCLC (gene 2729)
The assay is described as follows: LTEA_HepaRG_GCLC: Life Technologies and Expression Analysis (LTEA) Assay for Glutamate-cysteine ligase catalytic (GCLC) using HepaRG (AID 2283498). The gist of the method: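 HepaRG, 48 h exposure, 8-pt half-log series from 100 uM, 0.5% DMSO vehicle; TaqMan qRT-PCR for GCLC mRNA, housekeeping-normalized; bidirectional curve fit vs DMSO baseline.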

Read-out in assay [9]: Glutamate-cysteine ligase regulatory (GCLM), GCLM (gene 2730)
Briefly: LTEA_HepaRG_GCLM: Life Technologies and Expression Analysis (LTEA) Assay for Glutamate-cysteine ligase regulatory (GCLM) using HepaRG (AID 2283500). Put shortly: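 In this multiplexed HepaRG gene-expression assay, GCLM mRNA change after 48 h treatment (8 concentrations, max 100 uM) was scored against DMSO by bidirectional curve fitting.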

Read-out in assay [10]: Glutathione S-transferase M3 (GSTM3), GSTM3 (gene 2947)
The assay is described as follows: LTEA_HepaRG_GSTM3: Life Technologies and Expression Analysis (LTEA) Assay for Glutathione S-transferase M3 (GSTM3) using HepaRG (AID 2283501). Put shortly: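 HepaRG, plated 48 h, then serum-free induction medium; test chemical 48 h, duplicate; 100 uM top, half-log x8, 0.5% DMSO. Read-out: GSTM3 mRNA (TaqMan qRT-PCR, Fluidigm array). Bidirectional fit vs DMSO.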

Read-out in assay [11]: Heat shock 70 kDa protein 1 (HSPA1A), gene 3303
The assay is described as follows: LTEA_HepaRG_HSPA1A: Life Technologies and Expression Analysis (LTEA) Assay for Heat shock 70 kDa protein 1 (HSPA1A) using HepaRG (AID 2283502). Put shortly: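 An oxidative-stress marker readout: HepaRG cells treated 48 h in duplicate with an eight-point series (highest 100 uM) had HSPA1A mRNA quantified by TaqMan qRT-PCR. Activity was fitted in both directions using 0.5% DMSO as baseline.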

Read-out in assay [12]: Hypoxia-inducible factor 1-alpha (Homo sapiens) (UniProt Q16665)
The assay is described as follows: LTEA_HepaRG_HIF1A: Life Technologies and Expression Analysis (LTEA) Assay for Hypoxia-inducible factor 1 (HIF1A) Trancription factor using HepaRG (AID 2283503).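 Note: HIF1A transcript by TaqMan qRT-PCR normalized to ACTB GAPDH and POLR2A.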 Put shortly:
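Gain- or loss-of-signal HIF1A mRNA changes are fitted against a DMSO baseline. HepaRG cultures receive eight concentrations, highest 100 uM, for 48 h in serum-free induction medium with 0.5% DMSO.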

Read-out in assay [13]: 3-Hydroxy-3-Methylglutaryl-CoA Synthase 2 (HMGCS2), HMGCS2 (gene 3158)
Briefly: LTEA_HepaRG_HMGCS2: Life Technologies and Expression Analysis (LTEA) Assay for 3-Hydroxy-3-Methylglutaryl-CoA Synthase 2 (HMGCS2) using HepaRG (AID 2283504). The gist of the method: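 HepaRG, plated 48 h then switched to serum-free induction media; cmpd 8-pt, max 100 uM, 1/2-log, 0.5% DMSO, n=2, 48 h. HMGCS2 mRNA by Fluidigm TaqMan qRT-PCR, ACTB/GAPDH/POLR2A norm; bidirectional fit vs DMSO.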

Read-out in another assay: HGF (gene 3082)
The assay is described as follows: LTEA_HepaRG_HGF: Life Technologies and Expression Analysis (LTEA) Assay for Hepatocyte Growth Facto (HGF) using HepaRG (AID 2283505). Put shortly:
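Read-out is HGF transcript level by qRT-PCR, normalized to three housekeeping genes, fitted bidirectionally against 0.5% DMSO vehicle. Human HepaRG cells received test chemicals for 48 h at up to 100 uM.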

Read-out in assay [14]: Insulin Like Growth Factor 1 (IGF1), IGF1 (gene 3479)
The assay is described as follows: LTEA_HepaRG_IGF1: Life Technologies and Expression Analysis (LTEA) Assay for Insulin Like Growth Factor 1 (IGF1) using HepaRG (AID 2283506). The gist of the method: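 Endpoint: IGF1 mRNA change by qRT-PCR, housekeeping-normalized, fitted bidirectionally relative to 0.5% DMSO vehicle. Human HepaRG cells were treated 48 h in serum-free induction medium, eight half-log concentrations topping at 100 uM.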

Read-out in assay [15]: Intercellular Adhesion Molecule 1 (ICAM1), ICAM1 (gene 3383)
The assay is described as follows: LTEA_HepaRG_ICAM1: Life Technologies and Expression Analysis (LTEA) Assay for Intercellular Adhesion Molecule 1 (ICAM1) using HepaRG (AID 2283507). Put shortly:
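Readout is qRT-PCR mRNA level, normalized to three housekeeping genes and fitted bidirectionally against 0.5% DMSO vehicle. Human HepaRG cultures received compound for 48 h, top concentration 100 uM with half-log dilutions.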

Read-out in assay [16]: Interleukin 6 (IL6), IL6 (gene 3569)
Briefly: LTEA_HepaRG_IL6: Life Technologies and Expression Analysis (LTEA) Assay for Interleukin 6 (IL6) using HepaRG (AID 2283509). Put shortly:
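qRT-PCR read-out of IL6 transcript, normalized to three housekeeping genes, after 48 h chemical exposure of HepaRG cells; 8-point half-log series, top 100 uM, 0.5% DMSO vehicle. Bidirectional curve fitting against DMSO baseline.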

Read-out in assay [17]: Insulin-like growth factor-binding protein 1 (IGFBP1), IGFBP1 (gene 3484)
Briefly: LTEA_HepaRG_IGFBP1: Life Technologies and Expression Analysis (LTEA) Assay for Insulin-like growth factor-binding protein 1 (IGFBP1) using HepaRG (AID 2283508). The gist of the method:
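Thawed HepaRG cells are plated for 48 h, switched to serum-free induction medium, then dosed in duplicate for another 48 h (100 uM top, half-log steps). Lysates in RLT go to qRT-PCR, and gain or loss of signal is fitted relative to vehicle.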

In general, AC50 refers to the midpoint of the concentration-response curve, whichever way the signal moves.

Where “and” joins values, the source holds several entries; their conditions need not be identical. Equal values may be shown once. Some structures have more than one record in an assay (separate samples or runs), and their calls can disagree. Calls of active or inactive are those of the source. Rule for the calls: active = hit-call score of the fitted dose curve at least 0.9, where 1 is the maximum; inactive = score below 0.9.

Hypoxia-inducible factor 1-alpha (Homo sapiens), sequence (Q16665 whole entry, looked up): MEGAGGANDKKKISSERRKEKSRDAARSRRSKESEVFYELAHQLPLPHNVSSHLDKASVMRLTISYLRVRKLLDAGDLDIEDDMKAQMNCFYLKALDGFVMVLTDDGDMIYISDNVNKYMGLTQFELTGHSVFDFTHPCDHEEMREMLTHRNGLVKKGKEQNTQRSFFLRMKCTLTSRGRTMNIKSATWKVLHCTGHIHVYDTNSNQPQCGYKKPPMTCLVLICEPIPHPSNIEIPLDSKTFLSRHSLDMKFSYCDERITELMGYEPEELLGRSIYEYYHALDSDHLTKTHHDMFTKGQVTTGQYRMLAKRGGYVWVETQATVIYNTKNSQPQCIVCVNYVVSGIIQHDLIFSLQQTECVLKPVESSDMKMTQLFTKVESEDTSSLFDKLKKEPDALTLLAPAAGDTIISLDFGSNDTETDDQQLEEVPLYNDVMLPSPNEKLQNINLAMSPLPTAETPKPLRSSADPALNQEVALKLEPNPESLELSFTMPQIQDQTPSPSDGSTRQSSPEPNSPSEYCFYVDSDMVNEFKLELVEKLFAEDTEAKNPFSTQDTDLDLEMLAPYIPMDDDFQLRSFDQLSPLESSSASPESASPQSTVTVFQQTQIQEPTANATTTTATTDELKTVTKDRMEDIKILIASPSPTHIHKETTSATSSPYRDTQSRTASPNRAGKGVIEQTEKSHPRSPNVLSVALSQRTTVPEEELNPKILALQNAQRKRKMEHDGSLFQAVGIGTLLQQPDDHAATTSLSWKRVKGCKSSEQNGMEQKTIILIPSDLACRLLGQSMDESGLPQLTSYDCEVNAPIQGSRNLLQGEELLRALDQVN
Cytochrome P450 3A7 (Homo sapiens), sequence (P24462 whole entry, looked up): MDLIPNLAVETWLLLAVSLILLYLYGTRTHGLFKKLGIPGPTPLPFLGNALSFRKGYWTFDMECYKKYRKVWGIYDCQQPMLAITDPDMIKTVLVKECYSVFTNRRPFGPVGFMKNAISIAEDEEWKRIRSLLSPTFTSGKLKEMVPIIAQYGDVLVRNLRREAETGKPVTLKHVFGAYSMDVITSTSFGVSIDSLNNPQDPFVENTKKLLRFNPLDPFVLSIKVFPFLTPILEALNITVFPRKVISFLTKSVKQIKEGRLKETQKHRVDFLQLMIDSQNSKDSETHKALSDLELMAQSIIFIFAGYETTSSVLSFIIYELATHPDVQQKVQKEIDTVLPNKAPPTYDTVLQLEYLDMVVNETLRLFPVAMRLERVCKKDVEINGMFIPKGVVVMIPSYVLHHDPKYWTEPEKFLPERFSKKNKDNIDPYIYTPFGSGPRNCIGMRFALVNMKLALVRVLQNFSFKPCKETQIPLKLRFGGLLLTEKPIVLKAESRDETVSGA

For `CC1(c2ccc(Oc3ccccc3)cc2)OC(=O)N(Nc2ccccc2)C1=O` (stereo unspecified), the AC50 in [1] is 82.1 µM (active); in assay [2] it was 4.5 µM (active); in assay [3], 24.8 µM (active); in the assay with CYP3A5 (gene 1577), 90.2 µM (active); in assay [4], 18.7 µM (active); in assay [5], 9.55 µM (active). The AC50 was 12.3 µM (active) in assay [6]; 24.5 µM (active) in assay [7]; 9.75 µM (active) in [9]; 50.2 µM (active) in [10]; 80.5 µM (active) in [11]; 12.5 µM (active) in [13]. Also, the AC50 in [14] was 8.33 µM (active); in assay [15], 13.3 µM (active); in [16], 21.1 µM (active). Further, the molecule was called inactive (in assay [8]; in assay [12]; with HGF (gene 3082)).
As for `O=S(=O)(O)C(F)(F)C(F)(F)C(F)(F)C(F)(F)C(F)(F)C(F)(F)C(F)(F)C(F)(F)F`, the AC50 in assay [1] was 50 µM (active) and 7.35 µM (active); in assay [2], 50 µM (active) and 14.2 µM (active); in [4] it was 94.2 µM (active) and 77 µM (active); in [5] it was 89.2 µM (active) [middle of 4 runs]; in assay [6] it was 94.4 µM (active) and 94 µM (active) and 75.4 µM (active); in [7], 76.5 µM (active) [middle of 4 runs]. The AC50 was 19.9 µM (active) in assay [11]; 83.8 µM (active) and 92.2 µM (active) and 81.5 µM (active) in [13]. The result (in [1]; in [2]; with CYP3A5 (gene 1577); in assay [4]; in assay [6]; in assay [8]) was inactive. Besides, the result (in assay [9]; in assay [10]; in [11]; in assay [12]; in assay [13]; in the assay with HGF (gene 3082)) was inactive. Moreover, the molecule was called inactive in assay [15] and in assay [16].
Take `C#CCN1C(=O)COc2cc(F)c(N3C(=O)C4=C(CCCC4)C3=O)cc21`: the concentration at half-maximal activity (AC50) in assay [1] is 12 µM (active); in [3] it was 0.97 µM (active); in assay [4], 25.4 µM (active); in assay [5], 16.1 µM (active); in [14], 23.5 µM (active). Further, the call (in [2]; in the assay with CYP3A5 (gene 1577); in assay [6]; in assay [7]; in [8]; in [9]) was inactive. For the same molecule, the call (in [10]; in assay [11]; in assay [12]; in [13]; with HGF (gene 3082); in assay [15]) was inactive. In addition, the call in assay [17] and in [16] was inactive.
As for `CCC(C)Nc1c([N+](=O)[O-])cc(C(C)(C)C)cc1[N+](=O)[O-]` (stereo unspecified), the molecule was called inactive (in assay [1]; in assay [2]; in assay [3]; with CYP3A5 (gene 1577); in assay [7]; in [8]). Besides, the result (in assay [9]; in assay [10]; in assay [11]; in [12]; with HGF (gene 3082); in [15]) was inactive. Also, the result in assay [16] was inactive. Besides, the AC50 in assay [4] is 50 µM (active); in assay [5], 38.7 µM (active); in assay [6], 34.4 µM (active); in [13], 50 µM (active); in assay [14], 48 µM (active).
Regarding `CCC(C)(C)C(=O)OC1=C(c2ccc(Cl)cc2Cl)C(=O)OC12CCCCC2`, the outcome (in assay [1]; in assay [2]; with CYP3A5 (gene 1577); in assay [4]; in [5]; in assay [6]) was inactive. Besides, the call in assay [7], in [8], in assay [9], in assay [10], in assay [11] and in assay [12] was inactive. Besides, the call (with HGF (gene 3082); in [15]; in assay [17]; in [16]) was inactive. Further, the values for the AC50 in assay [3], in [13] and in assay [14] were 25.5 µM (active), 50 µM (active) and 31.1 µM (active), respectively.
